Hits are enriched below; roughly 3.2% of the tested compounds scored in any of these assays.
USP1-UAF1 inh: USP1/UAF1 (human) deubiquitinase inhibition; recombinant USP1/UAF1, Ub-Rhodamine cleavage fluorescence; 390,000 tested, 0.23% active; Potency, µM (titrated, usually from 57.1 µM), most hits filed as inhibitors; O94782; also: nearly all actives have a fitted effect of over 60% in size
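USP1/UAF1 complex (1 nM) preincubated 15 min at room temperature with compound, then Ub-Rho substrate (150 nM final) added. Kinetic fluorescence at 480/540 nm over 6 reads at 60 s intervals; 50 mM HEPES pH 7.8, 0.5 mM EDTA, 0.1 mg/ml BSA, 1 mM TCEP, 0.01% Tween-20.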
FBPA coupling cs: counter-screen for Giardia aldolase inhibitors: coupling enzyme system | 290,000 tested, 0.67% active | AID 2472 | activity change, negative = inhibition, % at 58.2 µM, hits read low | coupling enzyme system counterscreen, AmpLite Red fluorescence; in the data active = activity change below about -30%
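Final compound at 57.5 uM, incubated 10 min at RT with coupling enzyme reagent (glyceraldehyde-3-phosphate), then 20 min with substrate and AmpLite Red detection. Fluorescence read at 525/598 nm; tests interference with the coupling assay, not aldolase inhibition.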
VDR inhibitor: inhibitors of human vitamin D receptor. P11473. VDR-SRC2-3 peptide fluorescence polarization, 2 h. Potency, µM, hits mostly inhibitors. 400,000 tested, 0.93% active. AID 504847
Target sequence (P11473 whole entry, looked up): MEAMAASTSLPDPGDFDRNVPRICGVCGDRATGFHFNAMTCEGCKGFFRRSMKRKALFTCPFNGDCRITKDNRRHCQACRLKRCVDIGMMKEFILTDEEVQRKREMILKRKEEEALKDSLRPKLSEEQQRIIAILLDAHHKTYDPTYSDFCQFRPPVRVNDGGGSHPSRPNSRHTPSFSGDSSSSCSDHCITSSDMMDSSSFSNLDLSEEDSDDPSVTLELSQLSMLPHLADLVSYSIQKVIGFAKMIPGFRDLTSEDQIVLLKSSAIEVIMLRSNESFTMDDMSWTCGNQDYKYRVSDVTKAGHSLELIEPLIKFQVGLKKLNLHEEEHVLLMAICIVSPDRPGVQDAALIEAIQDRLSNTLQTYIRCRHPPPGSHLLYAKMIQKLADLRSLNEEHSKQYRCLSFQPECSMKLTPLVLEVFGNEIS
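The screen uses fluorescence polarization to detect compounds that interfere with recruitment of the SRC2-3 coactivator peptide to VDR; plates are read after 2 h at room temperature.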
PLK1 PBD block: blocks phosphopeptide binding to human PLK1 polo-box domain; P53350; Plk1 PBD binding of FITC phosphopeptide, fluorescence polarization; Potency, µM, most hits filed as inhibitors; 360,000 tested, 2.8% active; AID 720504; also: series mostly up to about 57 µM; nearly all actives have a fitted effect of over 65% in size
USP2a block: USP2a (human) protease inhibition; O75604; USP2 core, Ub-CHOP2 coupled fluorogenic reporter, 485/531; Potency, µM (series often up to 38.3 µM), hits mostly inhibitors; 330,000 tested, 0.01% active
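Cell-free coupled assay: 10nM USP2 core preincubated 30min RT with compound in Tris-HCl pH 8.0/CaCl2/CHAPS buffer, then 25nM Ub-CHOP2 and 25nM reporter substrate; fluorescence (Ex 485/Em 531) read after 60min RT, normalized to NEM inhibition, concentration-response curves fitted.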
GALK inh: inhibitors of human galactokinase | P51570 | Purified GALK, Kinase-Glo residual ATP luminescence | Potency, µM (top dose mostly 57.5 µM), usual class: inhibitors | 270,000 tested, 0.007% active
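5 nM enzyme, 35 uM ATP, 100 uM galactose, 20 mM HEPES pH8.0, 5 mM MgCl2; 1 h RT; residual ATP by Kinase-Glo Plus luminescence, qHTS format.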
VDR confirm: confirmation of human vitamin D receptor inhibitors. VDR-coactivator inhibition assay, qHTS confirmation. AID 602199. 840 tested, 89% active. shares compounds with VDR inhibitor. Potency, µM, most hits filed as inhibitors
VDR FP: blocks human VDR-coactivator binding in fluorescein assay; shares compounds with VDR inhibitor; Potency, µM (titrated, usually from 57.1 µM), hits mostly inhibitors; AID 602200; 840 tested, 48% active; VDR-coactivator binding, fluorescein fluorescence polarization
VDR bla: VDR (human) inhibition, cell-based beta-lactamase validation. 840 tested, 23% active. shares compounds with VDR inhibitor. Potency, µM (series often up to 46.1 µM), hits mostly inhibitors. AID 602202. VDR beta-lactamase reporter cells, FRET ratio; cells co-treated with VDR agonist LG190178
VDR viability: cell toxicity, VDR inhibitor hit counter-screen; 840 tested, 18% active; AID 602204; shares compounds with VDR inhibitor; cytotoxicity counter-screen, cell viability, qHTS; Potency, µM (series often up to 48.3 µM), hits mostly cytotoxic; also: nearly all actives have a fitted effect of over 75% in size
Large screens that a line does not name were inactive (follow-up assays come after a bar, where shown). Unless noted, calls follow the shape of the dose curve; as a rule, active = well fitted curve in the direction sought with a large enough effect; inconclusive = small, poorly fitted or top-dose-only effect, or another doubt; inactive = no such curve, though single readings can be large; an effect the other way counts as inactive or inconclusive.

COc1ccccc1CNc1cc(-c2ccoc2)ncn1	VDR inhibitor 16µM (no result: USP1-UAF1 inh, PLK1 PBD block, USP2a block, GALK inh) | VDR confirm inconclusive | VDR FP inactive | VDR bla inactive | VDR viability inactive
Cc1ccc(S(=O)(=O)Oc2ccc(/C=C3\C(=N)N4N=C(S(C)(=O)=O)SC4=NC3=O)cc2)cc1	VDR inhibitor 50µM, PLK1 PBD block 15µM (no result: FBPA coupling cs) | VDR confirm inconclusive | VDR FP 3.2µM | VDR bla inactive | VDR viability inconclusive
CCOC(=O)c1c2c(n(-c3ccc(OC)cc3)c1C)C(=O)C(=O)c1ccccc1-2	USP1-UAF1 inh 1.8µM, VDR inhibitor 18µM, PLK1 PBD block inconclusive (no result: FBPA coupling cs, USP2a block, GALK inh) | VDR confirm 12 | VDR FP 11µM | VDR bla 5.8µM | VDR viability 6.3µM
Cc1ccc(/C=C2/SC(=O)NC2=S)o1	VDR inhibitor 35µM, PLK1 PBD block 19µM | VDR confirm 24 | VDR FP 22µM | VDR bla inactive | VDR viability inactive
Clc1ccc(Cl)c(-c2nn3c(COc4ccccc4)nnc3s2)c1	VDR inhibitor inconclusive, PLK1 PBD block 5.3µM | VDR confirm 11 | VDR FP 7.1µM | VDR bla inactive | VDR viability inactive
CS(=O)(=O)c1nc(-c2ccccc2)cc(C(F)(F)F)n1	VDR inhibitor inconclusive, PLK1 PBD block 24µM | VDR confirm 8.9 | VDR FP 4.5µM | VDR bla 18µM | VDR viability 24µM
COc1ccc(/C=C2\SC(=O)NC2=S)cc1OC	VDR inhibitor 10µM, PLK1 PBD block 27µM | VDR confirm 3 | VDR FP inactive | VDR bla inactive | VDR viability inactive
O=C(/C=C/c1ccccc1Cl)c1cccnc1	VDR inhibitor 45µM, PLK1 PBD block inconclusive | VDR confirm 6.7 | VDR FP inconclusive | VDR bla inconclusive | VDR viability inconclusive
Cc1ccccc1CS(=O)(=O)c1nnc([C@H](Cc2ccccc2)NC(=O)OC(C)(C)C)o1	VDR inhibitor 20µM, PLK1 PBD block 7.5µM | VDR confirm 6 | VDR FP 3.5µM | VDR bla inconclusive | VDR viability inconclusive
COC(=O)c1c(C)oc2ccc(N(C(C)=O)S(=O)(=O)c3ccccc3)cc12	none
Cc1ccc2c(cnn2C(=O)CCC(=O)NCc2ccccc2Cl)c1	PLK1 PBD block inconclusive (no result: GALK inh)
COC(=O)c1ccc(-n2c(C)cc(C(=O)CSc3cccc[n+]3[O-])c2C)cc1	none
O=C(CCN1CCOCC1)c1ccc(Br)cc1	VDR inhibitor 22µM, PLK1 PBD block 12µM | VDR confirm 24 | VDR FP inconclusive | VDR bla inconclusive | VDR viability inconclusive
Cc1ccc(CN(C(=O)COc2ccc(F)cc2)C2CCS(=O)(=O)C2)o1 (stereo unspecified)	none (no result: FBPA coupling cs, PLK1 PBD block, USP2a block, GALK inh)
COc1ccc(/C=C2/C(=O)N(c3c(F)c(F)c(F)c(F)c3F)N=C2C)cc1	VDR inhibitor 50µM, PLK1 PBD block 6.7µM | VDR confirm inconclusive | VDR FP 18µM | VDR bla inactive | VDR viability inactive
O=C(Nc1cccc(S(=O)(=O)Nc2ccccc2F)c1)c1ccc2ccccc2n1	VDR inhibitor 16µM, PLK1 PBD block 1.9µM | VDR confirm 3.8 | VDR FP inconclusive | VDR bla inactive | VDR viability inactive
CCSc1nc2c(c(=O)[nH]1)C(c1cccnc1)C(C(=O)OC)=C(C)N2 (stereo unspecified)	none
Cc1cccc(N(CC(=O)Nc2ccc(Br)cc2)S(C)(=O)=O)c1C	none (no result: FBPA coupling cs, PLK1 PBD block, USP2a block, GALK inh)
COc1ccc(C(=O)Oc2ccc(C(=S)N3CCOCC3)cc2)cc1	VDR inhibitor 71µM, PLK1 PBD block 11µM | VDR confirm 27 | VDR FP 25µM | VDR bla inactive | VDR viability inactive
Cc1ccc(-c2ccc(/C=C3\C(=O)ON=C3c3ccccc3)o2)c([N+](=O)[O-])c1	USP1-UAF1 inh inconclusive, VDR inhibitor 28µM, PLK1 PBD block 1.7µM | VDR confirm 3.8 | VDR FP inconclusive | VDR bla 18µM | VDR viability 13µM
O=C(/C(=C/c1ccncc1)n1ccnc1)c1ccc(Cl)cc1Cl	VDR inhibitor 79µM, PLK1 PBD block 27µM | VDR confirm 13 | VDR FP 13µM | VDR bla inactive | VDR viability inactive
O=C(/C=C/c1ccc(Cl)cc1)c1cccnc1	VDR inhibitor 25µM, PLK1 PBD block inconclusive | VDR confirm 6 | VDR FP 5.6µM | VDR bla inactive | VDR viability inactive
CC1=NOC(=O)/C1=C\c1ccc(-c2ccc(Br)cc2)o1	USP1-UAF1 inh inconclusive, VDR inhibitor inconclusive, PLK1 PBD block 0.6µM | VDR confirm 3.2 | VDR FP inconclusive | VDR bla inactive | VDR viability inactive
COc1ccc(NC(=O)c2cccc(C(=O)Nc3ccc(OC)cc3)n2)cc1	none (no result: USP1-UAF1 inh, VDR inhibitor, PLK1 PBD block)
O=C(/C=C/c1ccc(F)cc1)c1ccccc1Br	VDR inhibitor 32µM | VDR confirm 12 | VDR FP inconclusive | VDR bla inconclusive | VDR viability inconclusive
COc1ccc(C(c2oc(CO)cc(=O)c2O)c2oc(CO)cc(=O)c2O)cc1	none
CCc1nc2c(OCCC3CCCCC3)cccn2c1N(C)C(=O)C1CC1	none (no result: USP1-UAF1 inh, FBPA coupling cs, VDR inhibitor, USP2a block, GALK inh)
Cc1nc2c3cc(F)ccc3n(Cc3ccccc3)c2s1	VDR inhibitor 50µM | VDR confirm inconclusive | VDR FP inconclusive | VDR bla inconclusive | VDR viability inactive
CCS(=O)(=O)c1ccc2oc(Nc3ccc(C(C)C)cc3)nc2c1	VDR inhibitor 40µM, PLK1 PBD block 2.7µM | VDR confirm 8.4 | VDR FP 4µM | VDR bla inactive | VDR viability inactive
Cc1ccc(C)c(NC(=O)COC(=O)Cc2ccsc2)c1	none
CCOC(=O)c1c(C)n(C)c2ccc(OC)c(NC(=O)CN3CCSCC3)c12	none
CCC(C)[C@@H](NC(=O)OC(C)(C)C)c1nnc(S(=O)(=O)Cc2cccc(C)c2)o1 (stereo partly specified)	VDR inhibitor 25µM, PLK1 PBD block 8.4µM | VDR confirm 4.7 | VDR FP inconclusive | VDR bla inconclusive | VDR viability inconclusive
